Bioassay records from PubChem.
CYP2C19 inh – blocks human cytochrome P450 2C19; P33261; actives 21% (n = 96,000); CYP2C19 Supersomes, luciferin-H EGE luminescence, 30 min; inhibition, % at 5 µM;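 active means CYP2C19 inhibition above a set limit at 5 µM in the primary screen, cut at about 50% in these data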
Target sequence (P33261 whole entry, looked up): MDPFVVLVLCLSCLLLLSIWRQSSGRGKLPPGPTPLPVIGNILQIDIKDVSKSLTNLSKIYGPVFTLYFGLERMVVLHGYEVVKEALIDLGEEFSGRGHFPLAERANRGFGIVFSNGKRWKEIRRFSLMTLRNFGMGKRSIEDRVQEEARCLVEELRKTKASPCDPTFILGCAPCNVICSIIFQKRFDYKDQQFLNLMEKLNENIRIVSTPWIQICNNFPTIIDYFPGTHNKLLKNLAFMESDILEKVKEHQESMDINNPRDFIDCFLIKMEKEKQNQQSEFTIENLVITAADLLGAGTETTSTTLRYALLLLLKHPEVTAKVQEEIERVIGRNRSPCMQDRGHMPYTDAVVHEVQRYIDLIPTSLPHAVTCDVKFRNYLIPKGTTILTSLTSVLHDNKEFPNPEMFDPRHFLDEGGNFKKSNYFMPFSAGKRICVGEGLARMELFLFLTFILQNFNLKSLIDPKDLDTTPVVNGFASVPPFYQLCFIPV
CYP2C9 inhib – inhibitors of human CYP2C9; CYP2C9 Supersomes, luciferin-H conversion, luminescence; actives 20% (n = 96,000); P11712; inhibition, % at 5 µM;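 active means blocking of liver enzyme CYP2C9 beyond about 50% at 5 µM, limit read from the data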
CYP2C19 activ – cytochrome P450 2C19 (human) activation; AID 1025; activation factor at 5 µM; P33261; 96,000 tested, under 10 active; recombinant CYP2C19, luciferin-H EGE luminescence; hits give high values; 0 = fully inhibited enzyme, 1 = untreated enzyme;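 active means activation factor of at least 2 at 5 µM in the primary screen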
Measles CPE – protection of cells from measles virus. protection (pct of control), % at 4 µM. Measles virus-infected cells, CPE protection, absorbance. actives 1.5% (n = 140,000); in the data active means protection mostly above about 24%, no sharp cut-off; inactive means mostly below about 26%
CYP2C9 act – activators of human CYP2C9; P11712; recombinant CYP2C9, luciferin-H conversion, luminescence; hits give high values; factor 1 = untreated enzyme, 0 = blocked; activation factor at 5 µM; actives 1.4% (n = 96,000); AID 1024;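 active means activation factor of 2 or more for CYP2C9 at a 5 µM dose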
Large screens that a line does not name were inactive; ! = not confirmed by another sample. Most compounds without a hit are left out; they make up all but 22% or so of the library.

COc1cccc(C2N(c3cccc(Cl)c3)C(=O)C3CCCN32)c1 (stereo not drawn)	CYP2C19 inh 69.7, CYP2C9 inhib 88.4
COc1ccc(CN(C(C)=O)c2cccc(C)c2C)cc1	CYP2C19 inh 99, CYP2C9 inhib 68
Cc1cc(NC(=O)c2cc(C(C)C)on2)nn1Cc1ccc(Cl)cc1	CYP2C19 inh 65
N#C/C(=C\c1ccc(Sc2nc3ccccc3[nH]2)o1)c1ccccc1	CYP2C19 inh 86.2, CYP2C9 inhib 95.3
C=CCOC(=O)/C(=C/c1ccco1)NC(=O)/C=C/c1ccccc1	CYP2C19 inh 77, CYP2C9 inhib 73
O=C1OCCC1Sc1nc(-c2ccccc2)cs1 (stereo not drawn)	CYP2C19 inh 86.7, CYP2C9 act 2.1
CNC(=O)CN(c1ccc(OC)cc1)S(=O)(=O)c1ccc(F)cc1	none (no result: CYP2C19 inh, CYP2C9 inhib, CYP2C19 activ, CYP2C9 act)
COC(=O)C1=C(C)N=C2SCCC(=O)N2C1c1cccs1 (stereo not drawn)	none
O=C(NCc1ccc2c(c1)OCO2)c1ccc2c(c1)C(=O)N(Cc1cccnc1)C2=O	CYP2C9 inhib 51
O=C(CN1C(=O)CC(c2ccco2)Sc2ccccc21)NCc1ccc2c(c1)OCO2 (stereo not drawn)	CYP2C19 inh 94, CYP2C9 inhib 86
Cc1ccc(S(=O)(=O)c2c(C)nn(C(C)(C)C)c2OC(=O)c2cccs2)cc1	CYP2C19 inh 94, CYP2C9 inhib 90
COc1ccc(C2CC(c3cccc(OC)c3)n3nc(N)nc3N2)cc1 (stereo not drawn)	none
CC1(C)Cc2c(sc3c2c(=N)n(Cc2ccco2)c(=O)n3CC(=O)Nc2ccc(Cl)cc2)CO1	none (no result: Measles CPE)
Cc1ccc(C(=O)NC2CCCCCC2)o1	none
C=CCSc1nnc(NC(=O)CSc2nc(CCC)cc(=O)[nH]2)s1	CYP2C19 inh 51
COc1ccc(S(=O)(=O)N(C)c2ccc(C(=O)N3CCOCC3)cc2)cc1OC	none
COC(=O)c1cc(NC2c3ccccc3C(=O)N2CCN2CCOCC2)cc(C(=O)OC)c1 (stereo not drawn)	CYP2C19 inh 98
COc1ccc(-n2c(Cc3cccn3C)nnc2SCC(=O)Nc2ccc(Cl)cc2)cc1	CYP2C9 inhib 85
c1ccc(-c2nn3c(Cn4cnc5ccccc54)nnc3s2)cc1	CYP2C19 inh 78.8
CCC(CC)NC(=O)Cc1ccccc1OC	CYP2C19 inh 78
CCC1=Nc2cc(C(=O)O)ccc2Sc2ccccc21	none (no result: CYP2C19 inh, CYP2C9 inhib, CYP2C19 activ, CYP2C9 act)
Cc1ccc(-c2nnc(SCC(=O)CC(=O)Nc3ccccc3)n2-c2ccccc2)cc1	none
COc1ccc(C2=C(CN(C)C)C(c3ccccc3)c3ccccc3O2)cc1 (stereo not drawn)	CYP2C19 inh 68!, CYP2C9 inhib 77!
Cc1ccc(C2CC(C(F)F)n3ncc(C(=O)Nc4c(C)nn(Cc5c(F)cccc5Cl)c4C)c3N2)cc1 (stereo not drawn)	none (no result: CYP2C19 inh, CYP2C9 inhib, CYP2C19 activ, CYP2C9 act)
CC(=O)Nc1ccccc1-c1nnc(SCc2ccccc2Cl)[nH]c1=O	CYP2C9 inhib 99
O=C(Nc1nc(=O)c2ccccc2s1)c1ccccc1	none
CCCOc1cc(N(CC)CC)ccc1/C=C(/C#N)c1nc2ccc(C)cc2[nH]1	CYP2C9 inhib 58
CC(C)(C)C1CCc2onc(C(=O)NCc3ccc(F)cc3)c2C1 (stereo not drawn)	none
Cc1cccc(OCC(=O)N/N=C/c2cn[nH]c2-c2ccc(Cl)c(Cl)c2)c1	CYP2C9 inhib 57
CCCN1CN(CCc2ccccc2)CNC1=S	none (no result: CYP2C19 inh, CYP2C9 inhib, CYP2C19 activ, CYP2C9 act)
Cc1ccc(C2CC(c3ccccc3C)n3nc(N)nc3N2)cc1 (stereo not drawn)	none (no result: CYP2C19 inh, CYP2C9 inhib, CYP2C19 activ, CYP2C9 act)
O=C(COc1ccccc1[N+](=O)[O-])NCc1cccnc1	none (no result: CYP2C19 inh, CYP2C9 inhib, CYP2C19 activ, CYP2C9 act)
O=C(CCNS(=O)(=O)c1cccc2nsnc12)NC1CCCc2ccccc21 (stereo not drawn)	none
COCC(=O)NCCNc1nc2ccc(C)cc2cc1C	none
Cc1ccc(-c2nn3c(C)nnc3c3ccccc23)cc1S(=O)(=O)NC(C)c1ccccc1 (stereo not drawn)	CYP2C19 inh 50, CYP2C9 inhib 73
Cc1ccc(C(=O)N/C(=C\c2cccs2)C(=O)NCc2ccncc2)cc1	Measles CPE 47
COc1ccc(-c2noc(C3CCCN(C(=O)c4ccccc4OC)C3)n2)cc1OC (stereo not drawn)	none
CN(C)c1ccc(/C=C/C(=O)c2cccc(Br)c2)cc1	CYP2C19 inh 92.9
O=C(CSc1nc2ccccc2o1)NCC(=O)c1ccccc1	CYP2C19 inh 61
Clc1ccc(Cl)c(OCCCCNCc2ccccc2)c1	none (no result: CYP2C19 inh, CYP2C9 inhib, CYP2C19 activ, CYP2C9 act)
O=C(Cc1ccc(Cl)cc1)N/N=C/c1c(Cl)cccc1Cl	none (no result: CYP2C19 inh, CYP2C9 inhib, CYP2C19 activ, CYP2C9 act)
CCCOc1ccc(S(=O)(=O)NCc2ccc(OC)cc2)cc1	CYP2C19 inh 58
COc1ccc2[nH]c3nc(SCc4nnc(-c5ccc(C)cc5)o4)nnc3c2c1	CYP2C19 inh 52, CYP2C9 inhib 72 (no result: Measles CPE)
CCn1cc(C(=O)N2CCCCC2)c(=O)c2cc(S(=O)(=O)N3CCC(C)CC3)ccc21	none (no result: Measles CPE)
CCC(=O)Nc1ccc(NC(=S)Nc2ccccc2)cc1	none (no result: CYP2C19 inh, CYP2C9 inhib, CYP2C19 activ, CYP2C9 act)
COc1ccc(CCN(CC(=O)NC2CCCC2)C(=O)CCC(=O)Nc2cc(C)on2)cc1OC	Measles CPE 22.4
Cn1c(Cn2c(=O)sc3ccccc32)nnc1SCc1ccc(F)cc1	none (no result: CYP2C19 inh, CYP2C9 inhib, CYP2C19 activ, CYP2C9 act)
CCCC(=O)Nc1cc(C)c(NC(=O)Cc2ccccc2)cn1	none
O=C(N/N=C/c1ccco1)C1CC1	none (no result: CYP2C19 inh, CYP2C9 inhib, CYP2C19 activ, CYP2C9 act)
CC(=O)Nc1ccc(OC(=O)c2cc3cc(Br)ccc3oc2=O)cc1	none (no result: CYP2C19 inh, CYP2C9 inhib, CYP2C19 activ, CYP2C9 act)
CCOc1ccccc1N1CCN(S(=O)(=O)CC)CC1	none
CN1c2ccsc2C(O)=C(C(=O)Nc2ccccc2)S1(=O)=O	CYP2C9 inhib 72.6
CCOC(=O)N1CCC(N2CC34C=CC(O3)C(C(=O)Nc3ccc(C(C)C)cc3)C4C2=O)CC1 (stereo not drawn)	CYP2C9 inhib 76
O=C(Cn1ncc2c(=O)oc3ccccc3c21)NCCC1=CCCCC1	CYP2C19 inh 59
Cc1cc(C)nc(SCC(=O)NC2=NN=C(c3ccc(Br)cc3)CS2)n1	CYP2C9 act 2.1
Cc1cc(C(=O)N2CCN(c3ncccn3)CC2)cs1	CYP2C19 inh 78
Cc1c(C(=O)OCc2ccccc2)nnn1-c1nonc1N	CYP2C19 inh 99
COc1ccc(N(CC(=O)N2CCc3ccccc3C2)S(=O)(=O)c2c(C)nn(C)c2C)cc1	CYP2C19 inh 91, CYP2C9 inhib 64
COc1ccc(C(=O)NCc2ccccc2)cc1Br	none (no result: CYP2C19 inh, CYP2C9 inhib, CYP2C19 activ, CYP2C9 act)
CCC(C)NC(=O)COC(=O)c1cccnc1Nc1ccccc1F (stereo not drawn)	none (no result: CYP2C19 inh, CYP2C9 inhib, CYP2C19 activ, CYP2C9 act)
CC(OC(=O)C1=COCCO1)C(=O)Nc1ccc(Oc2ccccc2)cc1 (stereo not drawn)	none
Cc1ccc(-c2nc3sc4c(c3c(=O)n2N)CC(C)(C)OC4)cc1	none
CC(=O)Nc1cccc(Oc2cc(C#N)c(C#N)cc2N2CCCCCC2)c1	CYP2C19 inh 96, CYP2C9 inhib 100
O=C(Cc1ccc(Cl)cc1)Nc1ccccc1CO	CYP2C19 inh 55
COc1cc(C2C3C(=O)N(c4ccccc4)C(=O)C3ON2c2ccccc2)cc(OC)c1OC (stereo not drawn)	CYP2C19 inh 50
COCC(C)n1c(SCC(=O)NNC(=O)c2ccccc2)nc2ccccc2c1=O (stereo not drawn)	none (no result: CYP2C19 inh, CYP2C9 inhib, CYP2C19 activ, CYP2C9 act)
